“And” between values parts separate entries of the source, which are not always exact repeats. Identical values can stand only once. Out of some 420,000 compounds screened, about 64,000 (15%) were called active. Inconclusive results (about 27%) are left out. The list is a sample of the results. A number with no mark means an inactive call. The call rests on the fitted dose curve; in most records, active means well fitted inhibition curve with a large enough effect; inconclusive means small, poorly fitted or top-dose-only effect; inactive means flat fitted curve, though single readings scatter.
Test: qHTS for Inhibitors of human tyrosyl-DNA phosphodiesterase 1 (TDP1): qHTS in cells in absence of CPT; further: nearly all actives have a fitted effect of over 55% in size
Conditions: DT40 Tdp1-/- hTDP1 cells, no CPT, ATP luminescence, 48 h; activity change, negative = growth inhibition: at 46.2 µM (top of the series)
Procedure, shortened: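 Growth kinetics read by CellTiter-Glo luminescence after ≥48 hr at 37 °C. Cells: DT40 Tdp1-/- stably carrying human TDP1, 400 per well, compound exposure in the absence of CPT (DMSO vehicle).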
On the % scale 0 is the no-effect control and ±100 the full control effect; potency means the concentration at half of the fitted maximal effect.

Row | Compound | activity change, negative = growth inhibition | Potency
1 | Cc1nn(-c2ccccc2)c(NC(=O)c2cccs2)c(-c2ccc(Cl)cc2)c1=O | -7.27% | 
2 | COC(=O)c1ccc(C(=O)OC)c(NC(=S)N2CCN(c3ccc(F)cc3)CC2)c1 | -22.4% | 
3 | O=C(NCCc1ccc2c(c1)OCCO2)c1cc2ccccc2o1 |  | 20.6 µM (active)
4 | COc1cc(OC)cc(C(=O)OCC(=O)Nc2sccc2C(N)=O)c1 |  | 18.4 µM (active)
5 | COC(=O)c1cccc(N(CC(=O)NCC2CCCO2)C(=O)CCC(=O)Nc2cc(C)on2)c1 (configuration not stated) | -22.2% | 
6 | CCc1cccc2c3c([nH]c12)C(CC)(CC(=O)O)OCC3 (configuration not stated) |  | inactive
7 | Cc1ccccc1Cn1nc(C)c(NC(=O)C(F)(F)F)c1C | 9% | 
8 | CCOC(=O)[C@H]1CCC[C@@H](NS(=O)(=O)c2ccc(NC(C)=O)cc2)C1 | -27.8% | 
9 | COC(=O)C[C@H]1C[C@@H]2c3cc(NC(=O)Nc4ccccc4)ccc3O[C@@H]2[C@@H](CO)O1 | -11.5% | 
10 | COc1ccc(NC(=O)CSc2nc(C)cs2)cc1 | -29.3% | 
11 | CCOC(=O)COc1ccc(Cl)cc1C1NC(=O)NC(C)=C1C(C)=O (configuration not stated) | 3.59% | 
12 | COc1ccc(Nc2cc(=O)oc3ccccc23)cc1 |  | 4.11 µM (active)
13 | CCNc1nc(Oc2ccc(C(=O)OC)cc2)nc(N2CCOCC2)n1 | -20.1% | 
14 | CN1C(=O)c2ccc(NC(=O)c3c(F)c(F)c(F)c(F)c3F)cc2C1=O | -20.5% | 
15 | O=C(NC(=O)c1ccc(Cl)c(Cl)c1)OC1CCS(=O)(=O)C1 (configuration not stated) | -4.5% | 
16 | Cc1ccsc1-c1cc(C(=O)O)c2c(ccc3ccccc32)n1 | 5.58% | 
17 | CC(C)C(NC(=O)c1c(F)cccc1F)C(=O)NNC(=O)c1ccccc1 (configuration not stated) | 11.9% | 
18 | CN(C)C(=S)Nc1ccc(Br)cc1Cl | 4.16% | 
19 | CCc1ccc(C(CNc2nc(C(F)(F)F)nc3ccccc23)N(C)C)cc1 (configuration not stated) |  | 18.4 µM (active)
20 | O=C(NCc1ccccc1)C(c1cccnc1)N(C(=O)c1csnn1)c1ccc(F)cc1 (configuration not stated) | -2.72% | 
21 | CCCc1nnc(NC(=O)c2cc(OC)cc(OC)c2)s1 | -14.6% | 
22 | CCCC(=O)Nc1nc2ccc(NC(=O)c3c(F)c(F)c(OC)c(F)c3F)cc2s1 |  | 0.651 µM (active)

Row | Compound | activity change, negative = growth inhibition | Potency
23 | COc1cccc(CNC(=O)CN2C(=O)NC(Cc3ccccc3)(c3ccccc3)C2=O)c1 (configuration not stated) | -3.32% | 
24 | Cc1ccc(C=O)cc1Cl | -19.2% | 
25 | COc1ccccc1CNc1nccn(-c2ccc(F)cc2)c1=O | -25.6% | 
26 | COc1ccc(C2Sc3ccccc3NC3=C2C(=O)c2ccccc23)c(OC)c1OC (configuration not stated) |  | 1.84 µM (active)
27 | CCN(CC)CCNC(=O)c1ccc(NC(=O)c2cc(-c3ccncc3)nc3ccccc23)cc1 |  | 23.1 µM (active)
28 | CCC(C)c1ccccc1N1CC(C(=O)N2CCN(S(=O)(=O)c3ccc(F)cc3)CC2)CC1=O (configuration not stated) | -24.6% | 
29 | O=C(CSC(=S)N1CCCCC1)c1c(F)cccc1F |  | 8.2 µM (active)
30 | O=c1[nH]c(-c2ccccc2)c(-c2ccccc2)[nH]1 | -27.8% | 
31 | Nc1ccccc1N |  | 7.7 µM (active)
32 | O=C(NCCC1CCCCN1S(=O)(=O)c1ccccc1)C(=O)NCC1CCCO1 (configuration not stated) | 4.61% | 
33 | CC(C)c1cccc(C(C)C)c1Nc1cn[nH]c1 |  | 20.6 µM (active)
34 | COc1ccccc1N(C)C(=O)c1cc(S(=O)(=O)N2CCc3ccccc32)cn1C |  | 25.9 µM (active)
35 | CSCCC(Nc1ccc(S(=O)(=O)N2CCOCC2)cc1[N+](=O)[O-])C(=O)OCC(=O)N(C(C)C)C(C)C (configuration not stated) | -4.59% | 
36 | CSc1n[nH]c(=S)n1N | -6.87% | 
37 | COC(=O)c1c(NC(=O)C2CC(C)=C(C)CC2C(=O)O)sc2c1CCCCC2 (configuration not stated) | -17.4% | 
38 | CC(C)c1ccc(S(=O)(=O)NC2CCCC2)cc1 | -9.9% | 
39 | O=C(N1CCOCC1)N(Cc1ccccc1)c1ccccn1 | -18.7% | 
40 | COc1cccc(CNS(=O)(=O)c2ccc3c(c2)CC(C)N3C(=O)C2CCC2)c1 (configuration not stated) |  | 16.4 µM (active) and 7.31 µM (active)
41 | CCCNC(=O)c1c(N)n(-c2ccc(S(N)(=O)=O)cc2)c2nc3ccccc3nc12 |  | inactive
42 | CCC1CCCCN1CCCNC(=O)Cn1nc(-c2ccccc2)ccc1=O (configuration not stated) |  | 0.0103 µM (active)
43 | Cn1nnc2cc(C(=O)NCCC3=CCCCC3)ccc21 | -28% | 
44 | O=C(COC(=O)c1cccc(Cl)c1Cl)NC1CCCCCC1 | 1.05% | 

Row | Compound | activity change, negative = growth inhibition | Potency
45 | O=C(CCC(=O)c1cccs1)Nc1nc2ccccc2s1 | -1.45% | 
46 | CCC1SC(CC)C(=O)N(CC(=O)NC2CCCCC2)C1=O (configuration not stated) | -13.1% | 
47 | Cc1ccc(NC(=O)c2cnc(SCC(=O)NCC3CCCO3)n(C)c2=O)cc1 (configuration not stated) |  | 14.6 µM (active)
48 | COc1ccc(NC(=O)CSc2nncc(=O)n2N)cc1OC | 1.09% | 
49 | CNc1ccc(NC(C)=O)cc1[N+](=O)[O-] | -0.228% | 
50 | CC(=O)OC[C@H]1O[C@@H](O[C@H]2[C@H](O)[C@@H](OC(=O)c3ccccc3C(=O)O)[C@H](O)O[C@@H]2COC(C)=O)[C@H](O)[C@@H](OC(=O)c2ccccc2C(=O)O)[C@@H]1O | -0.0815% | 
51 | Cn1c(N2CCOCC2)c(C=O)c2ccccc21 | -2.65% | 
52 | CCC(CC)c1nn2cc(-c3ccccc3)nc2s1 | -10.9% | 
53 | CCOC(=O)N1CCc2c(sc3c2c(=O)n(Cc2ccccc2)c(=O)n3CC(=O)Nc2cccc(C)c2)C1 | -10% | 
54 | COc1cccc(-n2c(N)cc(=O)nc2SCC(=O)Nc2cc(C)on2)c1 | -20.8% | 
55 | CCOC(=O)c1cccc(NS(=O)(=O)c2cn(C)c(C)n2)c1 | -22.6% | 
56 | O=C(CSc1nnc(-c2cnccn2)n1Cc1ccco1)c1ccc(Cl)c(Cl)c1 | -17.7% | 
57 | COC(=O)C(NS(=O)(=O)c1ccc(F)cc1)c1ccccc1 (configuration not stated) | -17.5% | 
58 | Cn1nc(C(C)(C)C)c([N+](=O)[O-])c1C(N)=O | -6.79% | 
59 | CCOC(=O)C1=C(c2ccccc2)N=C2SCC(=O)N2C1c1ccc(O)c(OC)c1 (configuration not stated) | -16.8% | 
60 | CC1=NNC(=O)C1CC(=O)N/N=C/c1ccncc1 (configuration not stated) | 3.01% | 
61 | O=S(=O)([N-]c1nc2ccccc2nc1-[n+]1ccc(Cc2ccccc2)cc1)c1ccc(Br)s1 |  | 14.6 µM (active)
62 | Cc1sc2ncn(CC(=O)NCCN(C)C)c(=O)c2c1S(=O)(=O)N1CCC(C)CC1 | 1.52% | 
63 | C(=Nc1ccc(/C=C/c2ccnc3ccccc23)cc1)c1cc2c3c(c1)CCCN3CCC2 |  | 11.2 µM (active)
64 | COCCn1c(=O)c(C)nc2cnc(N(C)C)nc21 | -27.8% | 
65 | O=C(NCCc1ccccn1)c1cc(C(=O)C2CCCCC2)c[nH]1 | -23.5% | 
66 | O=C(NC(=O)c1ccccc1N1CCCCC1)Nc1ccc(Br)cc1 | -2.29% | 

Row | Compound | activity change, negative = growth inhibition | Potency
67 | CCCc1ccc(-c2c(C)sc(NC(=O)c3ccnn3C)c2C#N)cc1 |  | 20.6 µM (active)
68 | O=C(Nc1ccc(F)cc1)C1CCCN(S(=O)(=O)c2ccc(-n3cnnn3)cc2)C1 (configuration not stated) | 3.32% | 
69 | CN(C(=O)COc1ccccc1)c1nnc(-c2ccncc2)s1 | -10.3% | 
70 | Cc1ccc(/C=N/NC(=O)Cn2nc(C)c(Br)c2C)o1 | 0.967% | 
71 | CC(=O)N1CCN(CCN=CC2=C(O)CC(C)(C)CC2=O)CC1 | -2.47% | 
72 | COC(=O)c1cc(NC(=O)CCc2c(C)nc3c4c(C)cc(C)nc4nn3c2C)cc(C(=O)OC)c1 | -21.8% | 
73 | CCCn1c(NCc2ccc(N(CC)CC)cc2)nc2ccccc21 |  | 8.2 µM (active)
74 | CCN(CC(=O)Nc1ccc(OC)cc1)C(=O)CSCc1ccc(C)cc1 | -21.7% | 
75 | COc1ccc(NS(=O)(=O)c2cc(NC(=O)C3CCCCC3)ccc2N2CCOCC2)cc1 |  | 13 µM (active)
76 | COCCNC(=O)Cn1cc2c(n1)CCCCC2 | -0.37% | 
77 | O=C(NCc1cccnc1)C12CC3CC(CC(C3)C1)C2 | -20.2% | 
78 | Cc1cccc(OCCNC(=S)NC(=O)c2cccnc2)c1 | -8.96% | 
79 | O=C(CN1CCCCCC1)Nc1c(Cl)cc(Cl)cc1Cl | -6.89% | 
80 | COc1ccc(CCNC(=O)CN2C(=O)COc3ccc(S(=O)(=O)N4CCCC4)cc32)cc1OC | -1.61% | 
81 | COc1ccc(-n2c(Cc3cccn3C)nnc2SCC(=O)Nc2cc(C)cc(C)c2)cc1 | -1.68% | 
82 | COCCN(C(=S)Nc1ccccc1OC)C1CCN(C(C)C)CC1 | 13.4% | 
83 | COc1cc(OC)c(NC(=O)c2cc(S(=O)(=O)N3CCCC3)cn2C)cc1Cl | -7.62% | 
84 | O=C(O)c1ccccc1-c1ccccc1C(=O)Nc1nccs1 | 3.73% | 
85 | CC1(C)O[C@H]2CC(=O)OCC23[C@H]2CC[C@@]4(C)[C@H](c5ccoc5)OC(=O)[C@H]5O[C@]54[C@]2(C)C(=O)C[C@@H]13 (some centres not stated) | -0.653% | 
86 | COC(=O)CCNc1ccc2c(c1)OCCO2 | -12.9% | 
87 | O=C(Nc1ccc(F)cc1)Nc1nnc([C@H]2C[C@H](O)[C@@H](CO)O2)s1 | -21.8% | 
88 | COC(=O)c1cc(NC(=O)CCS(=O)(=O)c2cc(Br)cc3c2N(C(=O)C2CC2)CC3)cc(C(=O)OC)c1 | -14.6% | 

Row | Compound | activity change, negative = growth inhibition | Potency
89 | COC(=O)[C@]1(C)N[C@H](c2ccc(-c3ccc(Cl)c(Cl)c3)cc2)[C@@H]2C(=O)N(C)C(=O)[C@@H]21 |  | 16.4 µM (active)
90 | CC(CC(=O)N1CCN(S(=O)(=O)c2ccccc2)CC1)n1cncn1 (configuration not stated) | -11.7% | 
91 | CCC(C)N1C(=O)S/C(=C/c2ccc(Sc3nc4ccccc4[nH]3)o2)C1=O (configuration not stated) |  | 11.2 µM (active)
92 | O=C(NCCN1CCOC1=O)C1CCC(=O)N(CCc2ccc(Cl)cc2)C1 (configuration not stated) | 2.23% | 
93 | Cc1ccc(S(=O)(=O)N[C@H](CO)C(C)C)cc1 | -8.67% | 
94 | CC1OC(OCC2OC(Oc3c(-c4ccc(O)c(O)c4)oc4cc(O)cc(O)c4c3=O)C(O)C(O)C2O)[C@@H](O)C(O)C1O (some centres not stated) | 14.4% | 
95 | CSc1nnc(SCc2nc3sc(C(=O)O)c(C)c3c(=O)[nH]2)s1 | 12.7% | 
96 | COc1ccc(-c2ccc(C(=O)NCCN3CCOCC3)c3occc23)c(C)c1 |  | 20.6 µM (active)
97 | CCc1ccc([C@@H]2CC(=O)[C@@H]3CN(S(=O)(=O)c4ccc(C)cc4)[C@H](c4ccc(Cl)cc4)C[C@@H]3N2S(=O)(=O)c2ccc(C)cc2)cc1 | 8.29% | 
98 | O=C(CCN1C(=O)c2ccccc2C1=O)Nc1cccc(F)c1 | 17.3% | 
99 | Cc1ccc2c(c1)N(CC(=O)NCC1CCCO1)C(=O)CO2 (configuration not stated) | 2.23% | 
100 | COc1cc(/C=N/Nc2ccc(C)cc2)cc(Br)c1O | 4.09% | 
101 | COCCNc1nc2nonc2nc1N(C)Cc1ccc(C)cc1 | -6.6% | 
102 | Cc1ccc(CNC(=O)C2(C(F)(F)F)C/C(=C\Cc3ccccc3)CCCO2)o1 (configuration not stated) |  | 11.6 µM (active)
103 | COCCN1CCn2c(nc3cc(NS(C)(=O)=O)ccc32)C1 | 2.37% | 
104 | COc1ccc(CN2C(=O)C(CC(=O)NC3CCCCC3)CC(C(=O)N3CCOCC3)=C2C)cc1 (configuration not stated) | -5.23% | 
105 | COC(=O)C1C(=O)CC(C)(O)C(C(=O)OC)C1c1ccc2c(c1)OCO2 (configuration not stated) | -0.751% | 
106 | COc1ccc(OC)c(Cc2nnc(CCC(=O)NC3CCCC3)o2)c1 | 3.2% | 
107 | O=c1ccc2cc(S(=O)(=O)NCCCc3ccccc3)ccc2[nH]1 | 2.3% | 

From PubChem BioAssay AID686978 (National Center for Advancing Translational Sciences (NCATS), 2013)
